# Test results from PubChem BioAssay (NCATS).
# Several values for one entry are separate records, joined by “and”; a condition that tells them apart may be missing. Equal entries are not always repeated. Inconclusive results are not listed. A call without a number means that no potency is given here. Activity calls are given as the source filed them. Unless noted, the call rests on the fitted dose curve; in most records, active means well fitted curve in the direction sought with a large enough effect; inconclusive means small, poorly fitted or top-dose-only effect, or another doubt; inactive means no such curve, though single readings can be large; an effect the other way counts as inactive or inconclusive.
# Experiments:
# [1] = Cell Viability - BJ (AID 421; calls by dose curve;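 further: potency means the concentration at half of the fitted maximal effect; cells exposed to compound for 40 hours at 37 °C before readout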); conditions: BJ fibroblast viability, qHTS
# Method in brief: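 Cytotoxicity as drop in intracellular ATP (CellTiter-Glo, 20 min RT) after 40 hr compound exposure of BJ fibroblasts at 37 °C. Titrations scaled between DMSO and 100 uM tamoxifen, Hill-fitted for AC50.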
# [2] = Cell Viability - Jurkat (AID 426;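 active means dose-dependent loss of cell ATP signal giving a full or clear fitted curve, ranked by lower potency value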;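 further: potency means the concentration at half of the fitted maximal effect; cells exposed to compound for 40 hours at 37 °C before ATP read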); conditions: qHTS
# Method in brief: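 Jurkat (Clone E6-1) cells, 5000/well in complete medium, exposed to compounds for 40 hr at 37C; intracellular ATP measured by CellTiter-Glo luminescence after 20 min at room temperature. AC50 from Hill fits.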
# [3] = Cell Viability - Hek293 (AID 427;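 active means compounds whose dose-response curve shows a full or clear partial loss of cell viability, called from curve shape rather than a numeric limit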;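 further: potency means the concentration at half of the fitted maximal effect; cells exposed to compound for 40 hours at 37 °C before reading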); conditions: qHTS
# Method in brief: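 Luminescent ATP content (CellTiter-Glo, 20 min at room temperature) was measured after a 40 hr, 37 °C compound exposure of HEK293 cells. AC50 values came from Hill-equation fits of qHTS concentration-response data normalized to DMSO and 100 uM tamoxifen.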
# [4] = Cell Viability - HepG2 (AID 433; calls by dose curve;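 further: potency means the concentration at half of the fitted maximal effect; potency for ATP loss meaning cytotoxicity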); conditions: qHTS
# Method in brief: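 ATP luminescence (CellTiter-Glo) after 40 h compound exposure, 37 °C, HepG2, 1500 cells/well, complete medium. Normalized: DMSO = basal, 100 uM tamoxifen = 100% inhibition. AC50 via standard Hill equation.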
# [5] = Cell Viability - SK-N-SH (AID 435; calls by dose curve; further: potency means the concentration at half of the fitted maximal effect); conditions: SK-N-SH neuroblastoma cell viability qHTS
# Method in brief: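 CellTiter-Glo ATP luminescence, 20 min RT read; cells pre-plated 5 hr, compound 40 hr at 37 °C, 1500 cells/well, complete medium. Normalized DMSO = 0, 100 uM tamoxifen = 100% inhibition; Hill-fit AC50.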
# [6] = Cell Viability - Renal Proximal Tubule (AID 545); conditions: renal proximal tubule cells viability; series mostly up to 91.7 µM; further: nearly all actives have a fitted effect of over 40% in size
# Method in brief: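 Rat kidney proximal tubule cells, freshly isolated; 1000 cells/well, 5 hr settle, compound 40 hr 37 °C. CellTiter-Glo 20 min RT, luminescence read. AC50 by standard Hill fit.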
# [7] = Cellular Toxicity (caspase-3) HUV-EC-C (AID 656); conditions: HUV-EC-C cells, caspase-3 activation (apoptosis), vehicle = 0, 100 µM tamoxifen = 100%; series mostly up to 92.2 µM
# Method in brief: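 Luminescent caspase-3/7 activation (aminoluciferin substrate cleavage) in HUV-EC-C cells after 16 hr compound exposure, 37°C. Signal normalized to DMSO basal and 100 uM tamoxifen as 100%; AC50 from concentration-response fitted with the Hill equation.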
# [8] = Cellular Toxicity (caspase-3) SHSY5Y (AID 657); conditions: SH-SY5Y caspase-3 activation, DMSO zero, 10 µM staurosporine = 100%; series mostly up to 91.7 µM
# Method in brief: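 Luminescent caspase-3/7 readout (aminoluciferin release) in SH-SY5Y cells after 16 h compound exposure in complete medium. Activity scaled between DMSO basal and 10 uM staurosporine as 100%; concentration-response fitted to Hill equation for AC50.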
# [9] = Cellular Toxicity (caspase-3) MRC-5 (AID 659); conditions: MRC-5 cells, luminescence, normalized: DMSO 0%, 10 µM staurosporine 100%; series mostly up to 91.7 µM
# Method in brief: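 Luminescence from caspase-cleaved aminoluciferin substrate (Caspase-Glo 3/7, 1 hr RT) reports caspase 3/7 activity in MRC-5 lung fibroblasts after 16 hr compound exposure. Normalized to DMSO basal and 10 uM staurosporine as 100%; AC50 from Hill fits.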
# [10] = MultiTox-Fluor Cytotoxicity Assay - LYMP1-002 - Live Cells (AID 955); conditions: LYMP1-002 lymphoblastoid live-cell protease fluorescence viability; series mostly up to 46.1 µM
# Method in brief: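 Human lymphoblastoid LYMP1-002 cells, 2500/well, treated 16 h at 37 C in complete medium. Live-cell protease activity via GF-AFC fluorescence (Ex/Em 405/510) after 60 min reagent incubation; AC50 from Hill fits.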
# [11] = Cell Viability - LYMP1-003 - Assay at 24 hr (AID 963); conditions: LYMP1-003 lymphoblastoid cell viability; series mostly up to 92.2 µM
# Method in brief: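 Human lymphoblastoid LYMP1-003 cells, 2500/well, treated 24 h at 37 C in complete medium. Viability read as intracellular ATP by CellTiter-Glo luminescence after 30 min at room temperature; AC50 from Hill-equation fits of qHTS concentration-response.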
# [12] = Cell Viability - LYMP2-009 (AID 968); conditions: LYMP2-009 lymphoblastoid cell viability; series mostly up to 92.2 µM; further: nearly all actives have a fitted effect of over 55% in size
# [13] = Cell Viability - LYMP2-017 (AID 972); conditions: LYMP2-017 lymphoblastoid cell viability; series mostly up to 92.2 µM; further: nearly all actives have a fitted effect of over 55% in size
# Method in brief: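 LYMP2-017 human lymphoblastoid cells (2500/well) settled 5 hr at 37 C, then exposed to compound 24 hr at 37 C in complete medium. Viability taken as intracellular ATP by CellTiter-Glo luminescence after 30 min at RT; AC50 from Hill fits.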
# [14] = Cell Viability - LYMP2-025 (AID 976); conditions: LYMP2-025 lymphoblastoid cell viability; series mostly up to 92.2 µM
# Method in brief: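 Human lymphoblastoid LYMP2-025 cells, 2500/well, exposed 24 h at 37 C in complete medium in 1536-well qHTS. Viability as cellular ATP by CellTiter-Glo luminescence; AC50 from Hill fits of concentration-response data.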
# [15] = Cell Viability - LYMP2-016 (AID 984); conditions: LYMP2-016 lymphoblastoid cell viability, qHTS; series mostly up to 92.2 µM; further: nearly all actives have a fitted effect of over 55% in size
# Method in brief: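 qHTS, 1536-well: 2500 LYMP2-016 cells/well, 5 hr 37 C, compound added, 24 hr 37 C, CellTiter-Glo 30 min RT, luminescence. Tetraoctylammonium bromide positive control. AC50 via Hill fit.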
# [16] = Cell Viability - LYMP2-024 (AID 988); conditions: LYMP2-024 lymphoblastoid cell viability; series mostly up to 92.2 µM; further: nearly all actives have a fitted effect of over 60% in size
# Method in brief: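 Human lymphoblastoid LYMP2-024 cells (2500/well) rested 5 hr, then treated with compound for 24 hr at 37 C in complete medium. Viability was measured as intracellular ATP by CellTiter-Glo luminescence. AC50 values came from Hill-equation fits.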
# [17] = qHTS Assay for Identification of Small Molecule Inducers of Hypoxia Response (AID 2120; active means well fitted curve in the direction sought with a large enough effect in the signal ratio, with a control signal flat, not every such curve was filed as active; the % refers to the signal ratio); conditions: hypoxia response reporter cells, beta-lactamase ratio readout; series mostly up to 104 µM
# Method in brief: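 HRE-bla ME-180 cells in Opti-MEM with 0.5% dialyzed FBS, pre-plated 4-5 h, then compound titration for 17 h at 37 degrees Celsius. CCF4 loaded 2.5 h at room temperature; 460/530 nm ratio gave %Activity and AC50 for induction.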
# [18] = qHTS assay for small molecule agonists of retinoid X receptor alpha signaling (AID 588544); conditions: HEK293T RXRa-UAS-bla, beta-lactamase reporter, 18 h; 530 nm emission
# [19] = target: Peroxisome proliferator-activated receptor alpha (Homo sapiens) (UniProt Q07869); assay: qHTS assay for small molecule agonists of the peroxisome proliferator-activated receptor alpha (PPARalpha) signaling pathway (AID 651778); conditions: PathHunter PPARalpha complementation, chemiluminescence, 6 h; stronger effect = higher value
# Method in brief: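 Cells plated at 2,000/well and held overnight at 37 C, 5% CO2, then compound added by pin tool for 6 hr; after PathHunter detection reagent and 60 min at room temperature, chemiluminescence from enzyme complementation was read.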
# [20] = qHTS assay for small molecule agonists of the antioxidant response element (ARE) signaling pathway measured by Nrf2-dependant transcriptional activity - cell viability counter screen (AID 720653; active means well fitted curve in the direction sought with a large enough effect in the repeat runs; an effect the other way counts as inactive or inconclusive); conditions: ARE-bla HepG2 viability, CellTiter-Glo ATP luminescence, 16 h; stronger effect = lower value
# Method in brief: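 ARE-bla HepG2 cells (2,000/well) rested 5 hrs at 37C/5% CO2, then exposed to compounds in DMSO for 16 hrs. Viability was read in the same wells as intracellular ATP by luminescence, 30 min at room temperature after reagent addition.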
# Peroxisome proliferator-activated receptor alpha (Homo sapiens), sequence (Q07869 whole entry, looked up): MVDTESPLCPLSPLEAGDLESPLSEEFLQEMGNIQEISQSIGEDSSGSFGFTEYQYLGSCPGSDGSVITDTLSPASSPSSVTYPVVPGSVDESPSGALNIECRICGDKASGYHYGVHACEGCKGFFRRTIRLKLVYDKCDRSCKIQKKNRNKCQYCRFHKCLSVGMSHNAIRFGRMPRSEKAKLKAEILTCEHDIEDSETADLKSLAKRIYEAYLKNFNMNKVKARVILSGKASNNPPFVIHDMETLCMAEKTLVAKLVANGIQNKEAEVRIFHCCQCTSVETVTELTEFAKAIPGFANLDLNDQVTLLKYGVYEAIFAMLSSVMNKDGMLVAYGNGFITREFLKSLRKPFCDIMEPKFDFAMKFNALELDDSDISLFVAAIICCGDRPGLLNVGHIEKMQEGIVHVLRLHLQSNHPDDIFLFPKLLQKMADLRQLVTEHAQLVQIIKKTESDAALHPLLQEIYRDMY
SMILES,Potency [1],Potency [2],Potency [3],Potency [4],Potency [5],outcome [6],outcome [7],outcome [8],outcome [9],outcome [10],outcome [11],Potency [12],Potency [13],Potency [14],Potency [15],Potency [16],Potency [17],max response [18],max response [19],max response [20]
ClP(Cl)(Cl)(Cl)Cl,> 92 µM (inactive),> 92 µM (inactive),> 92 µM (inactive),> 92 µM (inactive),> 92 µM (inactive),inactive,inactive,inactive,inactive,inactive,inactive,inactive,inactive,inactive,inactive,inactive,inactive,5.7%,0.162% (inactive),-1.82% (inactive)
ClCCOCCCl,> 92 µM (inactive),> 92 µM (inactive),> 92 µM (inactive),> 92 µM (inactive),> 92 µM (inactive),inactive,inactive,inactive,inactive,inactive,inactive,inactive,inactive,inactive,inactive,inactive,inactive,0.666%,-1.95% (inactive),-1.62% (inactive)
C=CC(=O)OCC(CC)CCCC (stereo not given),> 92 µM (inactive),> 92 µM (inactive),> 92 µM (inactive),> 92 µM (inactive),> 92 µM (inactive),inactive,inactive,inactive,inactive,inactive,inactive,inactive,inactive,inactive,inactive,inactive,inactive,-3.1% and -13.3%,4.79% (inactive) and 0.332% (inactive),-8.13% (inactive) and 5.16% (inactive)
Cc1ccc(N=C=O)cc1N=C=O,> 92 µM (inactive),> 92 µM (inactive),> 92 µM (inactive),> 92 µM (inactive),> 92 µM (inactive),inactive,inactive,inactive,inactive,inactive,inactive,inactive,inactive,inactive,inactive,inactive,inactive,-4.25% and -19.3%,-6.43% (inactive) and 0.39% (inactive),-4.8% (inactive) and -0.784% (inactive)
BrCCc1ccccc1,> 92 µM (inactive),> 92 µM (inactive),> 92 µM (inactive),> 92 µM (inactive),> 92 µM (inactive),inactive,inactive,inactive,inactive,inactive,inactive,inactive,inactive,inactive,inactive,inactive,inactive,1.56%,-3.08% (inactive),-7.12% (inactive)
